# Experimental data taken from PubChem BioAssay (NCATS).
# Inconclusive results are not listed. A call without a number means that no potency is given here. Unmarked numbers belong to inactive results. The source made the active and inactive calls. Calls come from the whole dose curve; as a rule, active = well fitted curve in the direction sought with a large enough effect; inconclusive = small, poorly fitted or top-dose-only effect, or another doubt; inactive = no such curve, though single readings can be large; an effect the other way counts as inactive or inconclusive. Where a SMILES comes first, the peptide text is derived from it. [ ]: non-standard residue; d: D form. The star is where a group is joined. Fmoc = O=C(OCC1c2ccccc2-c2ccccc21)*; AMC = Cc1cc(=O)oc2cc(N*)ccc12; Cha = N[CH](CC1CCCCC1)C(=O)O
# Columns and labels:
# [1] = tested on: Zika virus NS2B-NS3 protease; experiment: Primary screen GU AMC qHTS for Zika virus inhibitors (AID 1347154); note: nearly all actives have a fitted effect of over 70% in size; note: potency is the fitted concentration of half-maximal effect
# Summary of the method: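 Unlinked Zika NS2B hydrophilic domain/NS3 protease domain noncovalent complex (25 nM final) in 10 mM Tris-HCl pH 8.0, 0.01% Tween 20, with AMC peptide substrate. Fluorescence (ex 340, em 450 nm) change over 15 min, room temperature; percent inhibition fitted to 4-parameter Hill equation.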
# [2] = Primary qHTS for small molecule stabilizers of the endoplasmic reticulum resident proteome: Secreted ER Calcium Modulated Protein (SERCaMP) assay (AID 1508630)
# Summary of the method: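 The SH-SY5Y reporter protocol was run at 3 concentrations up to 38.3 uM (primary) or 11 concentrations (follow-up): 16 h compound, 100 nM thapsigargin for 4 h, then extracellular luciferase luminescence.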
SMILES,Potency [1],Potency [2],"activity change, negative = inhibition [1]","activity change, negative = inhibition [2]"
Nc1ncnc2c1ncn2[C@H]1O[C@@H](CSCC[C@@H](N)C(=O)O)[C@H](O)[C@@H]1O,inactive,inactive,,
CCCCCCCCCCCCC/C=C/[C@@H](O)[C@H](CO)NCCCCCCCC,,,15.2% [at 6.83 µM],-10.1% [at 3.88 µM]
COc1ccc(-n2[nH]c3c4c(ncc3c2=O)CCCCC4)cc1,inactive,inactive,,
CCCCCCOC(=O)C1(O)CC2OC1(C)n1c3ccccc3c3c4c(c5c6ccccc6n2c5c31)C(=O)NC4 (centres undefined),,,19.5% [at 4.99 µM],-23% [at 3.88 µM]
CCCCCCCCCCCCC/C=C/[C@@H](O)[C@H](CO)NC(=O)CCCCCCC,,,11.7% [at 6.83 µM],18.1% [at 3.88 µM]
CC(=O)OCOC(=O)CN(CC(=O)OCOC(C)=O)c1ccccc1OCCOc1ccccc1N(CC(=O)OCOC(C)=O)CC(=O)OCOC(C)=O,inactive,inactive,,
CCCCCCCCCCCCCCCC(=O)OCC(COP(=O)(O)O)OC(=O)CCCCCCCCCCCCCCC (centres undefined),,,13.2% [at 6.83 µM],-28.1% [at 3.88 µM]
O=c1ncccn1[C@@H]1O[C@H](CO)C(O)[C@@H]1O (some centres undefined),inactive,inactive,,
CNCC(=O)NCC(=O)N[C@@H](Cc1ccccc1)C(=O)N[C@@H](CC(C)C)C(=O)O (HELM PEPTIDE1{[Sar].G.F.L}$$$$V2.0),,,7.91% [at 6.83 µM],-6.57% [at 3.88 µM]
CC1=C(/C=C/C(C)=C/C=C/C(C)=C/C(=O)O)C(C)(C)CCC1O (centres undefined),inactive,inactive,,
CC[C@H](C)[C@H](NC(=O)[C@H](CCCN=C(N)N)NC(=O)[C@H](CCCN=C(N)N)NC(=O)[C@H](CC(C)C)NC(=O)[C@H](Cc1ccccc1)NC(=O)CNC(=O)CN)C(=O)N[C@@H](CCCN=C(N)N)C(=O)N1CCC[C@H]1C(=O)N[C@@H](CCCCN)C(=O)N[C@@H](CC(C)C)C(=O)N[C@@H](CCCCN)C(=O)O,,,11.9% [at 6.83 µM],-2.68% [at 3.88 µM]
CC(C)[C@H]1c2ccc(F)cc2CC[C@@]1(CCN(C)CCCc1nc2ccccc2[nH]1)OC(=O)C1CC1,inactive,inactive,,
O=C(O)[C@@H]1CN[C@@H](C(=O)O)C1,inactive,inactive,,
CCCCCCCCCCC1=C(C)C(=O)C(OC)=C(OC)C1=O,inactive,inactive,,
CC(CCCCC(=O)Nc1ccc(C(F)(F)F)cc1)NCCc1cnc[nH]1 (centres undefined),inactive,inactive,,
CCC(=O)NC1CCc2cccc(OC)c2C1 (centres undefined),inactive,inactive,,
COc1ccc2[nH]cc(CCO)c2c1,inactive,inactive,,
COc1ccccc1C1(O)CCN(CCCn2c3ccccc3c3ccccc32)CC1,inactive,inactive,,
CC(C)C(NS(=O)(=O)c1ccc(-c2ccc(Br)cc2)cc1)C(=O)O (centres undefined),inactive,inactive,,
CC1(C)Oc2ccc(C#N)cc2[C@@H](OC2=CC(=O)CC2)[C@@H]1O,inactive,inactive,,
C=C1/C(=C\C=C2\CCCC3(C)C2CCC3C(C)/C=C/C(O)C2CC2)CC(O)CC1O (centres undefined),inactive,inactive,,

SMILES,Potency [1],Potency [2],"activity change, negative = inhibition [1]","activity change, negative = inhibition [2]"
CC(C)C[C@H](NC(=O)[C@H](CCCCN)NC(=O)[C@H](CCCNC(=N)N)NC(=O)[C@H](C)NC(=O)[C@H](CO)NC(=O)[C@H](CCCCN)NC(=O)[C@H](CCCNC(=N)N)NC(=O)[C@H](C)NC(=O)CNC(=O)[C@@H](NC(=O)[C@H](Cc1ccccc1)NC(=O)CNC(=O)CNC(=O)[C@@H](N)Cc1ccccc1)[C@H](C)O)C(=O)N[C@@H](C)C(=O)N[C@@H](CC(N)=O)C(=O)N[C@@H](CCC(N)=O)C(=O)O,,,-13.5% [at 6.83 µM],13.9% [at 3.88 µM]
NCCC(=O)c1ccccc1N,inactive,inactive,,
CC12CCC3c4ccc(O)cc4CCC3C1CCC2O (centres undefined),inactive,inactive,,
C[C@@H](Cc1ccccc1)Nc1ncnc2c1ncn2[C@@H]1O[C@H](CO)[C@@H](O)[C@H]1O,inactive,inactive,,
CN1C/C(=C/c2ccc(B(O)O)cc2)C(=O)/C(=C/c2ccc(B(O)O)cc2)C1,inactive,inactive,,
COC(=O)[C@@H]1[C@H]2C[C@H]3c4[nH]c5ccccc5c4CCN3C[C@H]2CC[C@@H]1O,inactive,inactive,,
CCCCCCCC/C=C\CCCCCCCC(=O)OC[C@@H](O)COP(=O)(O)O,,,20.5% [at 6.83 µM],-10.9% [at 3.88 µM]
CCCCC[C@H](O)/C=C/[C@H]1C=CC(=O)[C@@H]1CCCCCCC(=O)O,,,16.3% [at 6.83 µM],-11.3% [at 3.88 µM]
O=C1C(Nc2ccccc2)=CC(=O)c2ncccc21,inactive,inactive,,
CC1=C(C(=O)OC(C)C)[C@@H](c2cccc3nonc23)C([N+](=O)[O-])=C(C)N1,inactive,inactive,,
CCC1Cc2cc(O)ccc2C2=C1c1ccc(O)cc1CC2CC (centres undefined),3.77 µM (active),inactive,,
O=Nc1ccc(O)c2ncccc12,inactive,inactive,,
Cc1cc(=O)oc2cc(NC(=O)C(CCCCN)NC(=O)C(CC3CCCCC3)NC(=O)OCC3c4ccccc4-c4ccccc43)ccc12 (centres undefined) (Fmoc-[Cha]-Lys-{AMC}; configuration not given here),18.9 µM (active),inactive,,
COc1ccc(CCNC(=O)C(=O)c2c[nH]c3ccccc23)cc1,inactive,inactive,,
N[C@@]1(C(=O)O)CN[C@@H](C(=O)O)C1,inactive,inactive,,
CCCCC/C=C/C=C1/C(=O)C=C[C@@H]1C/C=C\CCCC(=O)O,,,2.18% [at 6.83 µM],-9.18% [at 3.88 µM]
Cc1nc(N=Nc2cc([N+](=O)[O-])ccc2Cl)c(COP(=O)(O)O)c(C=O)c1O,inactive,inactive,,
CCCCCCCCCCCCCCCC(=O)N[C@@H](COP(=O)(O)O)C(=O)O,,,6.63% [at 6.83 µM],2.76% [at 3.88 µM]
O=[N+]([O-])c1cc2nc(O)c(O)nc2cc1[N+](=O)[O-],inactive,inactive,,
CC(C)ON(CC(=O)NO)S(=O)(=O)c1ccc(-c2ccccc2)cc1,inactive,inactive,,
C1CCC(NC(=NC2C3CC4CC(C3)CC2C4)N2CCOCC2)CC1 (centres undefined),inactive,inactive,,

SMILES,Potency [1],Potency [2],"activity change, negative = inhibition [1]","activity change, negative = inhibition [2]"
COC(=O)/C=C/c1cc(O)ccc1O,inactive,inactive,,
N[C@@H](Cc1cc(I)c(Oc2ccc(O)cc2)c(I)c1)C(=O)O,inactive,inactive,,
CC(N)(C(=O)O)c1ccc(P(=O)(O)O)cc1 (centres undefined),inactive,inactive,,
NCCn1oc(=O)[nH]c1=O,inactive,inactive,,
N#Cc1ccccc1OCC(O)CNCCNC(=O)Nc1ccccc1 (centres undefined),inactive,inactive,,
CC(=O)N[C@@H](CSC/C=C(\C)CC/C=C(\C)CC/C=C(\C)CCC=C(C)C)C(=O)O,inactive,inactive,,
CC(C)[C@H](O)CC[C@@H](C)C1CC[C@H]2C3CC=C4C[C@@H](O)CC[C@]4(C)C3CC[C@]12C (some centres undefined),inactive,inactive,,
CSCC[C@@H](N)C(=O)O,inactive,inactive,,
O=C(O)CCc1cc(I)c(O)c(I)c1,inactive,inactive,,
NC(N)=NCCC[C@H](NC(=O)[C@@H](N)Cc1ccc(O)cc1)C(=O)O,,,2.03% [at 6.83 µM],-11.6% [at 3.88 µM]
CCCCCCCCCCCCCCC(F)C(=O)O (centres undefined),,,19.7% [at 6.83 µM],10.1% [at 3.88 µM]
CCCCC/C=C\C/C=C\C/C=C\C/C=C\CCCC(=O)O[C@H](COCCCCCCCCCCCCCCCC)COP(=O)([O-])OCC[N+](C)(C)C,,,13.2% [at 6.83 µM],-11.5% [at 3.88 µM]
CCCCC/C=C\C/C=C\C/C=C\C/C=C\CCCC(=O)O[C@@H](CO)COCCCCCCCCCCCCCCCC,,,9.81% [at 6.83 µM],-14% [at 3.88 µM]
NS(=O)(=O)c1nn2cc(-c3ccccc3)nc2s1,inactive,inactive,,
NC(C(=O)O)c1cc(O)cc(O)c1 (centres undefined),inactive,inactive,,
CC[N+]1(C)C2CCC1CC(OC(=O)[C@H]1CCC(C(=O)OC3CC4CCC(C3)[N+]4(C)CC)(c3ccccc3)c3ccccc31)C2 (some centres undefined),inactive,inactive,,
Cc1ccc(/C=C2/CNC/C(=C\c3ccc(C)cc3)C2=O)cc1,inactive,inactive,,
CCCCC[C@H](O)/C=C/C=C\C=C\C=C\[C@@H](O)[C@@H](O)CCCC(=O)O,,,15% [at 0.59 µM],7.52% [at 0.478 µM]
COc1ccc2[nH]cc(CCNC(=O)C3CC3)c2c1,inactive,inactive,,
O=C(O)COc1ccc(OCCNC[C@H](O)COc2ccccc2)cc1,inactive,inactive,,
